This is an account of results in ChEMBL document CHEMBL4513216, “Probing the Open Global Health Chemical Diversity Library for Multistage-Active Starting Points for Next-Generation Antimalarials” (ACS Infect Dis, 2020).

In all, about 69,000 compounds went through this assay and about 8,600 (12%) showed an effect of 50% or more. The full list was thinned out, with strong results kept by preference.

The experiment has as its system Plasmodium berghei. Kind of experiment: Screen against P. berghei liver stage (PbLuc), transformed with Luciferase, at 10uM. The format is functional, HepG2. The note with it: tested at 10 uM.
For `CC(C)C(NC(=O)c1ccc(=O)[nH]c1)c1nnc2n1CCNCC2` (stereo not given), the INHIBITION is reported as 12.6%.
To `CCCN(CCO)C(=O)C1CCC(=O)N(CCc2ccc(Cl)cc2)C1` (stereo not given) belongs -39.9%; to `CN(C)C(=O)N1Cc2nnn(CC3CC3)c2C(COCC2CC2)C1` (stereo not given), -0.284%; to `CCOCC1c2c(ncn2C)CCN1C(=O)c1cnc(C)cn1` (stereo not given), 57.5%.
On to `CS(=O)(=O)c1cccc(OCC(=O)N2CCCC2c2ccccc2Cl)c1` (stereo not given), for which the INHIBITION came out at 85.2%.
Turning to `c1cncc(-c2noc(CN3CCCC(Cn4cncn4)C3)n2)c1` (stereo not given), the INHIBITION came to -52.5%.
For `Cc1cc(C)cc(OCCN(C)C(=O)NC(C)c2nncn2C)c1` (stereo not given), the INHIBITION was 21.5%.
On to `COCCN1CCOCC12CCN(c1cnccn1)CC2`, for which the INHIBITION was 42.1%.
Turning to `c1nc(N2CCOCC2)ncc1-c1cncn1CCCN1CCCCC1`, the INHIBITION is given as 26.585%.
Next, `Cc1nc(C2CCCN2C(=O)COCc2ccccc2)no1` (stereo not given): 7.27%.
To `O=S(=O)(NCC1CCN(CCN2CCOCC2)C1)c1ccccc1F` (stereo not given) belongs 47.1%; to `Cc1cc(C(=O)N2CCC3(CC2)C(=O)N(C)CCN3CC(C)C)c(C)o1`, 49.4%; to `Cc1nn(C)c(C)c1C1CCCN1CC(=O)N(C)c1nccs1` (stereo not given), 5.91%.
Next, `CCN(Cc1cc(Cl)ccc1OC)Cc1cc(C)nn1C`: 57.9%; `COCc1ncn2c1CN(C(=O)Nc1ccccc1)CC2`: -22.1%.
As for `Cc1cccc(C2(NC(=O)CCN3C(=O)CCC3=O)CCCC2)c1`, the INHIBITION is recorded as 28.7%.
Take `Fc1cnc(N2CCCn3c(nnc3Cn3cccc3)C2)nc1`: the INHIBITION is listed as -23.4%.
Next, `COc1ccc2nnc(CCCC(=O)NCCc3ccccn3)n2n1`: 51.9%; `O=C(NCc1ccccc1CN1CCOCC1)Nc1nncs1`: -10.4%.
For `Cn1cccc1C(=O)NCc1cn2c(n1)CN(CC1CCOCC1)CC2`, the INHIBITION is reported as -4.88%.
`CC(C)c1nc2n(n1)CC(NCc1nnc(C(C)C)o1)CC2` (stereo not given): the INHIBITION is 18.9%.
To `Cn1cc2c(n1)C(CNC1CCOCC1)OCC2` (stereo not given) belongs 4.02%; to `Cn1cc(C(=O)NCC2CCN(C(=O)NC3CC3)CC2)cn1`, -16%.
For `FC(F)(F)C1CCc2nnc(CNCc3ccsc3)n2C1` (stereo not given), the INHIBITION is reported as 37%.
Next, `Cc1nc(CN2CCCn3cnc(COC(C)C)c3C2)cs1`: 66%; `COC(=O)CC(c1cccc(OC(F)F)c1)c1oc(C)cc(=O)c1O` (stereo not given): 21.5%.
Next, `O=C(CC1CCCCC1)NC1CCCc2nc(N3CCOCC3)ncc21` (stereo not given): 25.6%.
Next, `CCN(Cc1ccccc1)c1ncnc2c(C)nn(CC)c12`: -1.57%; `COc1cc(OC)cc(C2NC(=O)CN2Cc2ccc(Br)cc2)c1` (stereo not given): 45.6%; `COc1ccc(CCC(=O)N(C)Cc2c(C)nn(C)c2C)cc1`: 40.9%.
In the case of `Cn1cnc2c(N3CCCC3)nc(C3CCNCC3)cc21`, the INHIBITION is 32.7%.
To `COCCCN1CCCN(C(C)C(=O)Nc2cccc(I)c2)CC1` (stereo not given) belongs 85.1%.
Next, `Cc1nc(CN2C(=O)CC[C@H]3[C@@H]2CCN3C(=O)c2ccsc2)cs1`: 4.55%; `O=C(O)c1ccccc1-n1cnc(CN2CCCc3ccccc32)c1`: 23%.
Turning to `COCCN1CC(=O)c2sc(NC(C)C)nc2C1`, the INHIBITION was 39.7%.
To `COC(=O)c1ccc(S(=O)(=O)N2CCC(Oc3cccnn3)CC2)cc1` belongs 26.6%.
Take `Cc1ncc(CN2CCc3c(nc(-c4ccccn4)[nH]c3=O)C2)n1C`: the INHIBITION worked out at 31.6%.
To `Cc1ccc(C)c(NC(=O)Nc2c[nH]c(=O)[nH]c2=O)c1` belongs 29.2%; to `Cn1cc(CNC2CCC(O)CC2)c(-c2cc3ccccc3o2)n1` (stereo not given), 72.1%; to `CCN(CCO)Cc1ccc(Br)c2cccnc12`, 7.07%.
For the compound `Cc1cc(C)n(CC2CCCN2C(=O)c2ccc3c(c2)OCO3)n1` (stereo not given), the INHIBITION stood at 52.1%.
As to `OCCN(Cc1ccccc1)Cc1nc(-c2ccc3c(c2)OCO3)no1`, the INHIBITION is 35.1%.
`Cc1ccc2cc(C(=O)N3CCC(O)(C(F)(F)F)CC3)ccc2n1`: the INHIBITION worked out at 51.7%.
Next, `CC(C(=O)N(C)Cc1noc(C2CCC2)n1)N1CCc2ccccc2C1` (stereo not given): 25.8%.
For the compound `Cc1cc(C)n(Cc2cccc(C(=O)NCCSCC(C)(C)O)c2)n1`, the INHIBITION is 0.426%.
Take `CC(C)N(C)Cc1cncc2c1CCN(CC1CC1)C2`: the INHIBITION amounted to 44.8%.
In the case of `COCCCN1CCN([C@@H]2c3ccccc3C3(CCNCC3)[C@H]2O)CC1`, the INHIBITION was 58.1%.
Next, `O=C(C1CCC1)N1CCO[C@H]2[C@H](OCCCn3cccn3)CC[C@@H]21`: -47.8%.
To `CSc1ccccc1C(=O)NCCC(O)c1ccco1` (stereo not given) belongs 45.7%; to `CN(C)CC1CN(Cc2cc(Cl)cc3cccnc23)CCO1` (stereo not given), 23.4%; to `COCc1cc(N(C)Cc2cc(C(C)(C)C)n[nH]2)ncn1`, -30.5%.
Next, `CCn1cc(CN2CCN(CC(O)c3ccc(C)cc3C)CC2)c(C)n1` (stereo not given): 28%.
Regarding `CN(Cc1ccco1)Cc1ccccc1CNC(=O)c1c[nH]nn1`, the INHIBITION was -1.28%.
On to `CN1C(=O)CC(C(=O)O)C12CCN(Cc1ccc(F)cc1Cl)CC2` (stereo not given), for which the INHIBITION is 18.8%.
Next, `COCC1CN(S(=O)(=O)N(C)C)Cc2ncn(CC3CC3)c21` (stereo not given): 5.56%; `CCN1CCCC1CNC(=O)c1cc(COc2ccccc2F)[nH]n1` (stereo not given): -11.2%.
Next, `Cc1noc(C)c1CC(=O)NCC(C(C)C)N1CCOCC1` (stereo not given): 58.2%; `Cc1nc(C)n(CC2CCCN(c3ncnc4ccccc34)C2)n1` (stereo not given): 88.2%; `CCn1ncc2c1C(COC)N(C(=O)c1cscn1)CC2` (stereo not given): 38.5%.
Next, `Cc1ccccc1OCCC(=O)N(C)Cc1c(C)noc1C`: 25.5%.
As to `CN(C)C[C@H]1OC[C@@H]2CN(C(=O)NCc3cccnc3)CC[C@@H]21`, the INHIBITION is on record as 5.63%.
To `CN(c1ccncn1)C1CC2(CCN(C(=O)c3cncs3)C2)C1` (stereo not given) belongs 32.3%; to `CN(CCSc1nncn1C(C)(C)C)c1ccccc1`, -9.8%.
Turning to `O=c1[nH]c2c(c(=O)n1C1CCCCC1)CCC2Nc1ccc(Cl)cc1` (stereo not given), the INHIBITION is given as 46.5%.
To `COc1ncccc1-c1ncccc1NC(=O)C(C)C` belongs 24.3%; to `CC(C)c1noc(CCCC(=O)N2CCN(Cc3ccccn3)CC2)n1`, 40%; to `CC(=O)NCC(=O)N1CCOCC(Cc2ccc3c(ccn3C)c2)C1` (stereo not given), -2.995%.
To `Cc1cccc(C(C(=O)NCc2nc(-c3cccnc3)no2)N(C)C)c1` (stereo not given) belongs 15.3%; to `c1csc(N2CCCN(c3nccn4cnnc34)CC2)n1`, -27.8%.
To `CC(C)(C)c1c[nH]c([C@@H]2COCCN2C2CCC2)n1` belongs 23%; to `COCC1CN(Cc2cc(C)on2)Cc2cnn(C)c21` (stereo not given), -13.7%; to `c1cnc(Nc2cc(CCC3CCCNC3)ccn2)cn1` (stereo not given), -26.2%.
Regarding `Cc1cc(C(=O)N2C[C@@H]3C(CN(C)CCCn4cccn4)[C@@H]3C2)c(C)o1` (stereo not given in full), the INHIBITION came out at 52.6%.
Next, `O=C(c1ccccc1)N1C[C@@H]2CCCO[C@@H]2[C@H](N2CCOCC2)C1`: 49.7%.
Turning to `O=C(CC1CCCC1)N1CC[C@H]2[C@H]1CCN2c1nncs1`, the INHIBITION was determined as 43.8%.
Next, `COc1ccc(OCc2nc(C(=O)N3CC(O)C3)co2)cc1`: 33.5%; `Cc1ccc(CN[C@@H]2COC[C@H]2c2ccc(F)cc2)cc1C`: 49%.
`CCc1cc(N2CCCC(c3noc(CC)n3)C2)ncn1` (stereo not given): the INHIBITION amounted to 58.5%.
`CC(CS(C)(=O)=O)N(C(=O)c1ccc(Cl)s1)C1CC1` (stereo not given): the INHIBITION worked out at 52.1%.
Consider `Cc1cc(N(C)Cc2cc(C(C)(C)C)n[nH]2)nc(-c2cccnc2)n1`, for which the INHIBITION was 76.5%.
Next, `NC(=O)N1CCC2(CCN(Cc3ccccn3)C2=O)C1` (stereo not given): 24.5%.
With `COCCNc1ccc(CNC(=O)Nc2cn[nH]c2)cc1`, the INHIBITION amounted to 6.14%.
To `Cc1nnc(N2C[C@H](OCCCn3cccn3)[C@H]3OCCC[C@H]32)s1` belongs 43.9%; to `COc1ccccc1C(=O)NC[C@H]1COCc2nc3c(C)cccc3n21`, 50.2%.
As for `CN(C)CCN(Cc1ccc(Cl)cc1)C(=O)c1cnccn1`, the INHIBITION stood at 68.3%.
With `Cc1cc(CN2CCN(C(=O)NCc3csc(C)n3)CC2)no1`, the INHIBITION is listed as 26.4%.
To `Cc1c[nH]nc1C1CCN(C(=O)C2CCC2)CC1` belongs -14.2%; to `CNC(=O)[C@@H](c1ccccc1OC)N1CCC[C@H]1C(=O)NC1CC1`, 35.4%; to `CN(C(=O)CCc1ccncc1)C1CCCN(CCc2ccccc2)C1` (stereo not given), -8.07%.
Turning to `COc1ccc2nc(C3CC3)cc(C(=O)NCc3noc(C)n3)c2c1`, the INHIBITION is given as 57.2%.
Next, `CC[C@@H](c1ccccc1)n1c(CN)n[nH]c1=O`: 4.48%.
To `O=C(C1CCOCC1)N1CCc2ncnc(-c3ccccc3)c2CC1` belongs -28.8%; to `Cc1cccc(C2(NC(=O)CCCn3cncn3)CCCC2)c1`, 57.3%; to `O=C(NC1CCCc2c1[nH]c1ccc(F)cc21)c1n[nH]c2c1CCCC2` (stereo not given), -8.99%.
Next, `Cn1cc(-c2nnc3sc(C4CC4)nn23)cn1`: 0.87%; `O=C(C1CCOCC1)N1CCc2onc(COc3cccnc3)c2C1`: 46.2%; `Cc1cc(C)n(CC2CN(Cc3cnc(C)s3)CCO2)n1` (stereo not given): 28.8%.
On to `COCCN1CCOCC2(CCN(c3cnccn3)CC2)C1`, for which the INHIBITION turned out to be 29.4%.
As to `O=C(c1ccccc1-n1cccn1)N1CCC(Nc2cccnn2)CC1`, the INHIBITION was found to be -92.9%.
`Cc1ccc(C(O)CNC(=O)NCc2csc(C)n2)cc1` (stereo not given): the INHIBITION is reported as -34%.
To `CN(C)C(=O)[C@H]1CO[C@H]2CCN(c3ncc(F)cn3)C[C@H]2C1` belongs 34.2%; to `CC(C)c1nccc(CN2CCC(O)(CN3CCCCC3)C2)n1` (stereo not given), 32.5%; to `CCCNC(=O)c1cc(OC)c(OC)cc1N(C)S(C)(=O)=O`, 24.9%.
Next, `CN(Cc1c(F)cccc1Cl)C(=O)CN(C)C1CCc2ccccc21` (stereo not given): 85.1%; `O=C(NCCC1CN(Cc2c[nH]cn2)CCO1)c1ccccc1O` (stereo not given): 18.6%.
